Measurements taken from PubChem BioAssay (NCI).
About 83,000 compounds went through this panel and 20% of them were active in at least one assay; those are over-represented in the sample as a whole.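 Method: cells in 96-well plates; compound added at one concentration; 48 h incubation; percent growth measured; values under 10 scored active.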 The source made the active and inactive calls.

The molecules below were run on SK-MEL-2 melanoma (assay: NCI-60 one-dose screen, 48 h (100 = growth as untreated, 0 = no growth, -100 = all killed)). Settings: 10 µM.
Protocol: Growth inhibition of the SK-MEL-2 human tumor cell line is measured as a screen for anti-cancer activity. Cells are grown in 96 well plates and exposed to the test compound for 48 hours. Compounds are tested at a single concentration, which is 10^-5 M for most compounds. The reported endpoint is percent growth (GI% or GIPRCNT), where numbers from 0 - 100% represent growth inhibition, and numbers from -100% - 0 represent cell death. For example, a value of 40 represents 60% growth inhibition. A value of 0 means no net growth occurred over the course of the experiment. A value of -40 indicates 40% of cells at the beginning of the experiment died by the end of the experiment. A value of -100 means all cells are dead at the end of the experiment.
NCI-60 Human Tumor Cell Lines Screen was performed using the standard one-dose NCI protocol, which is described in more detail at https://dtp.cancer.gov/discovery_development/nci-60/default.htm.
Compounds with GIPRCNT values below 10 were considered active. Activity score was based on GIPRCNT using the following formula: […]
Score is 0 for GIPRCNT values of 100 or above, 50 for GIPRCNT values of 0, and 100 for GIPRCNT values of -100.

SMILES | growth
CC12O[C@H](C[C@@H](OC(=O)c3ccccc3)[C@H]1O)n1c3ccccc3c3c4c(c5c6ccccc6n2c5c31)C(=O)NC4=O | 54.2% (inactive)
Nc1ccc2c(c1)Cc1cc(N)c(Br)cc1-2 | 116% (inactive)
CSc1nn(-c2ccccc2)c2ncnc(Oc3ccc(C)cc3)c12 | 75.3% (inactive)
CCOC(=O)C1CCc2c(ccc3ccccc23)N1CCC#N (stereo not given) | 134% (inactive)
CC(C)(C#N)Nc1ccccc1 | 109% (inactive)
COc1cc2cc3c(nc2cc1OC)CCN3Cc1ccc(NC(=O)c2ccc(Cl)c(C(F)(F)F)c2)cc1 | 108% (inactive)
Cc1cc2c(C)c3cc(C)c(N)cc3nc2cc1N | -18.1% (active)
COc1cc(-c2nc(-c3nnc(-c4ccc(F)c(Cl)c4)o3)c3ccccn23)cc(OC)c1OC | 25.8% (inactive)
O=C1/C(=C\c2ccccc2)CN(C(=O)c2ccccc2)C/C1=C\c1ccccc1 | 58.6% (inactive)
CC/C(C)=C(\C)C(=O)O | 102% (inactive)
CC(C)N(CCNc1nc(C(Cl)(Cl)Cl)nc2cc(Cl)ccc12)C(C)C | -60% (active)
Cc1cc(N(CCCNc2ccnc3cc(Cl)ccc23)Cc2cccs2)nc(Cl)n1 | 64.7% (inactive)
COc1cc(-c2cc(/C=C/C(=O)c3ccc(Cl)c(Cl)c3)[nH]n2)cc(OC)c1OC | 86.7% (inactive)
COc1ccc(Nc2ncnc3c2c(SC)nn3-c2ccccc2)cc1 | 86.8% (inactive)
COc1ccc(-c2nc(-c3nc4ccc(OC)cc4[nH]3)cc3c2[nH]c2ccccc23)cc1 | 11.2% (inactive)
O=S(=O)(Nc1ccccn1)c1ccc(N=Nc2ccc(O)c3ncccc23)cc1 | -30.1% (active)
O=C(Nc1ccc(Cl)c([N+](=O)[O-])c1)Nc1nc2ccccc2s1 | 102% (inactive)
Clc1ccc(Nc2ccnc(NCCCNc3ccnc4cc(Cl)ccc34)n2)cc1 | -91% (active)
CN(Cc1ccccc1)Cc1ccc([N+](=O)[O-])cc1I | 95.3% (inactive)
COc1ccc(-c2nc3ncccn3c2-c2nnc(-c3ccsc3C)o2)cc1 | 90.5% (inactive)

SMILES | growth
COc1cc(Cl)cc(-c2nn(-c3cccc(NC(=O)Nc4cc(C(F)(F)F)cc(C(F)(F)F)c4)c3)cc2-c2ccncc2)c1 | -38.1% (active)
COc1ccc(-c2nc3sc(-c4ccccc4)c(-c4ccccc4)n3c2/C=C/C(=O)c2ccccn2)cc1 | 67.3% (inactive)
COc1cc(/C(=C2/O[C@@H]([C@H]3COC(C)(C)O3)[C@H]3OC(C)(C)O[C@@H]23)c2ccc3ccccc3c2)cc(OC)c1OC | -49.7% (active)
COc1cc2c(cc1OCCCN1CCN(c3ncnc4ccccc34)CC1)N=CC1CCCN1C2=O (stereo not given) | 6.33% (active)
COc1ccc2c(c1)C(=O)c1c-2c(OCCN(C)C)nc2cc(OC)c(OC)cc12 | 54.3% (inactive)
CCCCC(CCCCCC(CCCC)NCc1ccc2c(c1)OCO2)NCc1ccc2c(c1)OCO2 (stereo not given) | -87.2% (active)
COc1ccc2c(c1)[n+]([O-])c(C#N)c(NC(=O)c1ccco1)[n+]2[O-] | 101% (inactive)
CCCCCCCCCCCCC1C/C=C\CCCC(=O)O1 (stereo not given) | 111% (inactive)
COc1ccc(-c2nc(-c3nc4ccc(Cl)cc4[nH]3)c3ccccn23)cc1 | 41% (inactive)
Nc1c(C(=O)Nc2ccccc2Cl)sc2nc3c(cc12)C(=O)CCC3 | 35.4% (inactive)
C#Cc1ccc(-n2c(/C=C/c3ccc4ccccc4n3)nc3ncccc3c2=O)cc1 | -67% (active)
CC1CN(Cc2ccccc2)C(=O)NC1=O (stereo not given) | 102% (inactive)
CCCCCCCCCCCCCCCCCCOCC(COCCOCC[N+]1(CCCCCC(=O)[O-])CCCC1)Oc1ncccn1 (stereo not given) | 70.3% (inactive)
CSc1nc(=O)n(Cc2ccc(F)cc2)c(=O)n1Cc1ccc(C)cc1 | 108% (inactive)
CN1CCC(CNc2cc(C3(C(=O)Nc4cc(C(=O)Nc5ccc(Cl)c(C(F)(F)F)c5)ccc4F)CC3)ncn2)CC1 | -57.2% (active)
O=C1/C(=C/c2ccc([N+](=O)[O-])s2)Oc2ccccc21 | -48.9% (active)
O=C1/C(=C/c2ccc([N+](=O)[O-])o2)Oc2ccccc21 | 17.2% (inactive)
COC(=O)[C@@H]1[C@H](O)[C@H](C)[C@H](O)[C@@](C)(O)/C=C\C=C(C)C(=O)Nc2c(C)c(OC(C)=O)c3c(c2O)C(=O)C(C)=C2OCOC(=C23)C(C)=C[C@@](C)(O)[C@H](O)[C@@H](C)[C@H]1OC(C)=O | 117% (inactive)
Nc1ncn([C@@H]2O[C@H](CO)[C@@H](O)[C@H]2O)c(=O)n1 | -21.5% (active)
O=C1C(=O)c2ccccc2C(O)=C1CCCc1ccc(C2CCCCCC2)cc1 | 88.1% (inactive)
